This note sets out measurements from PubChem BioAssay (NCATS).

For test [1], the target named is Glutathione peroxidase 1 (Homo sapiens) (UniProt P07203). Description: Primary qHTS Assay for Inhibitors of Recombinant Selenoprotein Glutathione Peroxidase 1 (GPX1) (AID 1845191). The method in brief: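 GR-coupled assay: compounds preincubated 30 min at room temperature with GPX1, then reaction started with CHP; final 10 nM GPX1, 1 mM GSH, 0.5 mM CHP, 0.5 mM NADPH, 100 nM GR, 0.01% BSA, pH 7.5 Tris buffer. NADPH fluorescence (340/450 nm) read at 0 and 15 min.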
Chain of Glutathione peroxidase 1 (Homo sapiens) (P07203 whole entry, looked up): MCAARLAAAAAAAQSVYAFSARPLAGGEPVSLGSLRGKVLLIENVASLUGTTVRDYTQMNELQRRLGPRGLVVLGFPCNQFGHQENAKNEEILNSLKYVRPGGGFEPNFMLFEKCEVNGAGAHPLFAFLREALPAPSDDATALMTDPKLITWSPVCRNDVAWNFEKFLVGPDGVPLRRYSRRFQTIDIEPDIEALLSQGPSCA
On the technique in general: Quantitative high-throughput screening tests each substance at several concentrations.

The target of test [2] is Phospholipid hydroperoxide glutathione peroxidase GPX4 (Homo sapiens) (UniProt P36969). Put plainly: Primary qHTS Assay for Inhibitors of Recombinant Selenoprotein Glutathione Peroxidase 4 (GPX4) (AID 1845192). Further: potency means the concentration at half of the fitted maximal effect. The method in brief: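 GR-coupled assay: recombinant GPX4 preincubated 30 min with compound at room temperature; final 200 nM GPX4, 1 mM GSH, 0.5 mM cumene hydroperoxide, 0.5 mM NADPH, 100 nM GR, 0.01% BSA, pH 7.5 Tris. NADPH fluorescence (340/450 nm) read at 0 and 15 min.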
Chain of Phospholipid hydroperoxide glutathione peroxidase GPX4 (Homo sapiens) (P36969 whole entry, looked up): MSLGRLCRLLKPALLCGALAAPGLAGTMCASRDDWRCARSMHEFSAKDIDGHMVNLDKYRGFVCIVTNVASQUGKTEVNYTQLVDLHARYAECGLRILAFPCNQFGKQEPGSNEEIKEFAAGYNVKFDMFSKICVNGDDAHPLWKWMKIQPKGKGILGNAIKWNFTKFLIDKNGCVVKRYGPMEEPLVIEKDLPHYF

Inconclusive results are not listed. A call without a number means that no potency is given here. Calls of active or inactive are those of the source. The call rests on the fitted dose curve; in most records, active means well fitted inhibition curve with a large enough effect; inconclusive means small, poorly fitted or top-dose-only effect; inactive means flat fitted curve, though single readings scatter. Positions of bridges follow the written chain, without caps; N, C: chain ends. Non-standard residues stand in square brackets, D forms with d. Residues, ends and D or L forms follow the SMILES beside them. ξ: configuration not given here. *: point of attachment. Octanoyl(6-Me) = CCC(C)CCCCC(=O)*; ξThr(3R) = C[C@@H](O)C(N)C(=O)O; dDab = NCC[C@@H](N)C(=O)O; Dab = NCC[C@H](N)C(=O)O
Further: nearly all actives have a fitted effect of over 65% in size.

Take `O=C(NC1CC1)c1cccc(-c2ccc3c(NC(=O)C4CC4)n[nH]c3c2)c1`: the Potency result in test [1] and in test [2] was “inactive” throughout.

For the compound `C[C@H](O)[C@@H]1C(=O)N2C(C(=O)O)=C(S[C@@H]3CN[C@H](CNS(N)(=O)=O)C3)[C@@H](C)[C@@H]12`, the Potency result in test [2] was “inactive”.

Take `COc1cc(C(=O)NC2CCN(C)CC2)ccc1Nc1ncc2c(n1)N(C1CCCC1)CCC(=O)N2C(C)C`: the Potency entry in test [2] is “inactive”.

For the compound `COC[C@H](NC(=O)c1cnc(C)s1)C(=O)N[C@@H](COC)C(=O)N[C@@H](Cc1ccccc1)C(=O)[C@@]1(C)CO1`, the Potency entry in test [1] and in test [2] was “inactive” in each case.

Regarding `FC(F)(F)c1ccc(Nc2nc3ccc(Oc4ccnc(-c5ncc(C(F)(F)F)[nH]5)c4)cc3[nH]2)cc1`, the Potency entry in test [1] and in test [2] was “inactive” throughout.

With `CCC(C)CCCCC(=O)N[C@@H](CCN)C(=O)NC(C(=O)N[C@H](CCN)C(=O)N[C@@H]1CCNC(=O)C([C@@H](C)O)NC(=O)[C@@H](CCN)NC(=O)[C@@H](CCN)NC(=O)[C@@H](CC(C)C)NC(=O)[C@H](Cc2ccccc2)NC(=O)[C@H](CCN)NC1=O)[C@@H](C)O` (stereo partly drawn) ({Octanoyl(6-Me)}-[Dab][ξThr(3R)][dDab][dDab][Dab]F[dL][dDab][dDab][ξThr(3R)]; lactam 4-C), the Potency result in test [2] was “inactive”.

Take `O=C(CN1C(=O)C2(CCCC2)NC[C@H]1c1cc(F)cc(F)c1)Nc1ccc2c(c1)C[C@@]1(C2)C(=O)Nc2ncccc21`: the Potency result in test [1] and in test [2] was “inactive” throughout.

Take `O=[N+]([O-])c1cn2c(n1)OC[C@@H](OCc1ccc(OC(F)(F)F)cc1)C2`: the Potency result in test [1] and in test [2] was “inactive” in each case.

For the compound `NC(=O)Nc1cc(-c2ccc(CN3CCOCC3)cc2)sc1C(N)=O`, the Potency result in test [1] and in test [2] was “inactive” throughout.

Turning to `Oc1ccc([C@@H]2Oc3ccc(O)cc3[C@@H]3CCC[C@@H]32)cc1`, the Potency result in test [1] and in test [2] was “inactive” throughout.

For `CN(CC(=O)N(Cc1ccc(C2CCCCC2)cc1)c1ccc(C(=O)O)c(O)c1)S(=O)(=O)c1c(F)c(F)c(F)c(F)c1F`, the Potency result in test [1] was “inactive”. Moreover, in test [2], the Potency was 11.4 µM (active).

For the compound `c1coc(CNc2ncnc3nc[nH]c23)c1`, the Potency result in test [1] and in test [2] was “inactive” in each case.

In the case of `O=C1NCCc2[nH]c(-c3ccncc3)cc21`, the Potency result in test [1] and in test [2] was “inactive” each time.
